We go through 39 compounds from PubChem BioAssay (NCI).

About 79,000 compounds went through this panel and 15% of them were active in at least one assay; those are over-represented in the sample as a whole. A number with no mark means an inactive call. The source made the active and inactive calls. Rule as the data show it: active = growth inhibition above about 70%; inactive = the rest.

A short description of assay [1]: NCI Yeast Anticancer Drug Screen. Data for the rad50 strain (AID 155).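 Also: 0% = growth of vehicle-only cultures of the same strain.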 The note with it: S. cerevisiae rad50 strain growth inhibition; at 50.0 µM; hits give high values. The essentials:
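Genetically altered yeast (DNA repair pathway); compound treatment; growth inhibition vs vehicle ctrl.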

The nature of assay [2]: NCI Yeast Anticancer Drug Screen. Data for the mec2-1 strain (AID 157). As to conditions: S. cerevisiae mec2-1 strain, at 50.0 µM, hits give high values. The essentials:
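Yeast mec2-1 mutant treated with compound. Readout: growth inhibition vs vehicle controls.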

Assay [3] can be described thus: NCI Yeast Anticancer Drug Screen. Data for the sgs1 mgt1 strain (AID 161).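 Also: 0% = growth of cultures given vehicle only.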 The note with it: S. cerevisiae sgs1 mgt1 strain, at 50.0 µM, hits give high values. The essentials:
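Genetically altered yeast, compound exposure, growth inhibition relative to vehicle.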

Assay [4] in a line: NCI Yeast Anticancer Drug Screen. Data for the cln2 rad14 strain (AID 165).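 Also: 0% = growth equal to vehicle treated cultures.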 The note with it: S. cerevisiae cln2 rad14 strain, at 50.0 µM, hits give high values. In outline: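 cln2 rad14 yeast strain; compound exposure; growth inhibition read vs vehicle controls.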
A short description of assay [5]: NCI Yeast Anticancer Drug Screen. Data for the bub3 strain (AID 167). As to conditions: S. cerevisiae bub3 mutant strain, at 50.0 µM, hits give high values. The essentials:
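Yeast carrying a defined mutation is treated with each compound, and growth is compared with that of vehicle-exposed cells to give inhibition.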

The nature of assay [6]: NCI Yeast Anticancer Drug Screen. Data for the mlh1 rad18 strain (AID 175). The note with it: S. cerevisiae mlh1 rad18 strain growth inhibition; at 50.0 µM; hits give high values. In outline:
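Yeast w/ defined DNA-repair lesions; compound exposure; growth vs vehicle controls → % inhibition.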

Take `O=C1C2C3CCC(O3)C2C(=O)N1Cc1ccccc1CN1C(=O)C2C3CCC(O3)C2C1=O` (centres undefined): the growth inhibition in assay [1] was 82% (active); in assay [2] it was 95.2% (active); in assay [3], 89.2% (active); in assay [4], 98.6% (active); in assay [5], 98.1% (active); in assay [6] it was 95.8% (active).

For the compound `CCN(CC)/[N+]([O-])=N/OC`, the growth inhibition in assay [1] was -13.6%; in assay [2], -0.3%; in assay [3], 10.9%; in assay [4], 13.4%; in assay [5], 10.3%; in assay [6] it was 1.35%.

Consider `N=C(N)SCc1cccc(-c2nc3ccccc3c(=O)o2)c1`, for which the growth inhibition is 22.2% in assay [1]; 17.4% in assay [2]; 7.9% in assay [3]; 5.95% in assay [4]; 20.8% in assay [5]; 16.9% in assay [6].

As to `CC(C)=CC1C(CO)C1(C)C` (centres undefined), the growth inhibition in assay [1] was -7.8%; in assay [2] it was -17.2%; in assay [3], 23.8%; in assay [4] it was -16.6%; in assay [5], -6.25%; in assay [6], -16.9%.

Turning to `Nc1cccc(=O)[nH]1`, the growth inhibition in assay [1] was 6.3%; in assay [2], -10.2%; in assay [3], -0.05%; in assay [4], 3.7%; in assay [5] it was 9.45%; in assay [6] it was -3.85%.

For `CC1(C)N=C(N)N=C(N)N1c1cccc(OCc2cccc([N+](=O)[O-])c2)c1`, the growth inhibition was 0.55% in assay [1]; 7.2% in assay [2]; -31.3% in assay [3]; 24.6% in assay [4]; -30.3% in assay [5]; -14.8% in assay [6].

As for `CCOC(=O)N1N=NC(c2ccccc2)C1(c1ccccc1)N1CCOCC1` (centres undefined), the growth inhibition in assay [1] was 38.8%; in assay [2], -14.8%; in assay [3], 30.3%; in assay [4] it was 4.05%; in assay [5] it was 10.4%; in assay [6], 8.7%.

As to `CCN(CC)n1c(N)nc2c1c(=O)n(C)c(=O)n2C`, the growth inhibition is -9.05% in assay [1]; -6.65% in assay [2]; 2.95% in assay [3]; -24.6% in assay [4]; 9.65% in assay [5]; 13.3% in assay [6].

Take `NC(=O)N/N=C(\CC1OC(=O)c2ccccc21)c1ccc([N+](=O)[O-])cc1` (centres undefined): the growth inhibition is 5.4% in assay [1]; 3.85% in assay [2]; -17.6% in assay [3]; 3.85% in assay [4]; -23.9% in assay [5]; 0% in assay [6].

For the compound `S=c1sc2cscc2s1`, the growth inhibition in assay [1] is -6.7%; in assay [2] it was 18.6%; in assay [3], -8.5%; in assay [4], 28.6%; in assay [5] it was -3%; in assay [6], -1.8%.

For `O=C(O)c1cccc(C#Cc2ccccc2)c1`, the growth inhibition was 16.7% in assay [1]; 5.25% in assay [2]; 12.5% in assay [3]; -15.4% in assay [4]; 4.55% in assay [5]; 25.1% in assay [6].

Consider `Cc1cc(O)c([N+](=O)[O-])c(C)c1[N+](=O)[O-]`, for which the growth inhibition in assay [1] was 2.2%; in assay [2] it was 35.2%; in assay [3] it was 3.5%; in assay [4], 41.2%; in assay [5], 39.3%; in assay [6] it was 0.25%.

With `Nc1cccc(OCC2CCCN3CCCCC23)c1` (centres undefined), the growth inhibition is 20% in assay [1]; -17.9% in assay [2]; 4.9% in assay [3]; 2.45% in assay [4]; 6.05% in assay [5]; -64.8% in assay [6].

With `C1=C(c2ccccc2)c2ccccc2/C1=N/Nc1ccccc1`, the growth inhibition in assay [1] is 6.4%; in assay [2], 6.15%; in assay [3], 8.1%; in assay [4], 2.3%; in assay [5], 0.6%; in assay [6], 5%.

`COc1ccc2c(c1)c(CC(=O)O)c(Br)n2Cc1ccccc1`: the growth inhibition is 27.9% in assay [1]; 33.4% in assay [2]; 12% in assay [3]; 21.4% in assay [4]; 20.1% in assay [5]; 77.7% (active) in assay [6].

Take `Clc1cccc[n+]1CCc1ccccc1`: the growth inhibition was 9.4% in assay [1]; 22.9% in assay [2]; 5.3% in assay [3]; -4.55% in assay [4]; 7.55% in assay [5]; 44% in assay [6].

As for `C=C(C)C(=O)O[C@@H]1C[C@@]2(C)O[C@@H]2C[C@H](O)/C(C)=C/[C@H]2OC(=O)C(=C)[C@@H]21`, the growth inhibition in assay [1] was -19.6%; in assay [2], -33.1%; in assay [3] it was -22.5%; in assay [4] it was 0.35%; in assay [5], -16.5%; in assay [6], -43.1%.

`CCOC(=O)COc1cc2c(cc1Cc1ccc3c(c1)OCO3)OCO2`: the growth inhibition in assay [1] was 0.6%; in assay [2], 1.95%; in assay [3], -0.7%; in assay [4], 5.65%; in assay [5], 16.2%; in assay [6], 0.95%.

As for `CC(O)C(C)C(N)C(=O)O` (centres undefined), the growth inhibition is 3.7% in assay [1]; 2% in assay [2]; -1.05% in assay [3]; -0.85% in assay [4]; -0.3% in assay [5]; 18.4% in assay [6].

For `CC(=O)OC(OC(C)=O)c1ncccc1C(=O)OC(C)C`, the growth inhibition in assay [1] is -14.6%; in assay [2] it was -13.2%; in assay [3], -14.7%; in assay [4] it was 10.8%; in assay [5], -8.45%; in assay [6] it was -21.7%.

In the case of `COc1c(C)cc(Cc2ccc3c(c2)OCO3)cc1C`, the growth inhibition was -7.8% in assay [1]; -12.9% in assay [2]; 4.2% in assay [3]; -22% in assay [4]; -10.6% in assay [5]; -5.3% in assay [6].

On to `CC(C)C(C)(O)C#CC(C)(O)C(C)C` (centres undefined), for which the growth inhibition in assay [1] was 1.4%; in assay [2], 8.85%; in assay [3] it was 3.25%; in assay [4] it was -15.5%; in assay [5], 23.9%; in assay [6], 12.1%.

Regarding `CCCOC1OC(CS(=O)(=O)O)C(OC(C)=O)C(OC(C)=O)C1OC(C)=O` (centres undefined), the growth inhibition is 3.25% in assay [1]; 3.1% in assay [2]; 8.4% in assay [3]; 18% in assay [4]; 2.4% in assay [5]; 5.95% in assay [6].

As for `CCOC(=O)/C=C/C(=O)NN`, the growth inhibition was 11.4% in assay [1]; -6.35% in assay [2]; 2.6% in assay [3]; -26% in assay [4]; 0.4% in assay [5]; 5.6% in assay [6].

In the case of `CCCCCCCc1cc(OC(=O)c2c(C)cc(OC)cc2O)cc(O)c1C(=O)O`, the growth inhibition is 13.4% in assay [1]; -16.2% in assay [2]; 8.65% in assay [3]; -10% in assay [4]; -14.2% in assay [5]; 16.8% in assay [6].

`CCCc1cc(=O)oc2c3c(c4c(c12)OC(C)(C)CC4)O[C@H](C)C(C)[C@@H]3O` (some centres undefined): the growth inhibition in assay [1] is 9.9%; in assay [2], 7.45%; in assay [3], 22.1%; in assay [4], -11.3%; in assay [5], 2.85%; in assay [6] it was -10.6%.

On to `CCS(=O)(=O)CC(C)O` (centres undefined), for which the growth inhibition in assay [1] was 13.7%; in assay [2], -11.3%; in assay [3], -4.2%; in assay [4], 10.1%; in assay [5], 11%; in assay [6], -7.95%.

On to `CC1=NOC2(C1)/C(=N/O)CCC/C2=N\O` (centres undefined), for which the growth inhibition in assay [1] is -3.65%; in assay [2], -25.1%; in assay [3] it was -1.5%; in assay [4], 20.9%; in assay [5], -11.6%; in assay [6], 0.45%.

For the compound `C[C@H](C(=O)C12CC3CC(CC(C3)C1)C2)[C@H](O)c1ccccc1`, the growth inhibition in assay [1] is 5.85%; in assay [2] it was 4.7%; in assay [3] it was -10.8%; in assay [4] it was 17%; in assay [5], -11.5%; in assay [6] it was -18.2%.

For the compound `Cc1ccc(NC(=O)C(=O)Cc2cc[n+]([O-])cc2)cc1`, the growth inhibition in assay [1] was -1.9%; in assay [2] it was -1.5%; in assay [3] it was 11.9%; in assay [4] it was 7.6%; in assay [5], 3.55%; in assay [6], 4.05%.

With `c1cc(Nc2ccncc2)ccn1`, the growth inhibition in assay [1] was 23.6%; in assay [2], -13%; in assay [3], -1.9%; in assay [4], 6.2%; in assay [5] it was 0.15%; in assay [6], 19.9%.

`CNC(=O)NC(c1ccc2c(c1)OCO2)c1cc2c(cc1O)OCO2` (centres undefined): the growth inhibition in assay [1] was 10.8%; in assay [2], -2.7%; in assay [3], 13.9%; in assay [4], 14.2%; in assay [5], 19.2%; in assay [6], 24.6%.

For the compound `O=C1C=C(n2ccccc2=O)CCC1`, the growth inhibition in assay [1] was 8.05%; in assay [2] it was 2.15%; in assay [3], 11.4%; in assay [4] it was -29.1%; in assay [5] it was -1.8%; in assay [6], 0.05%.

Turning to `O=[N+]([O-])c1ccccc1S(=O)(=O)c1ccccc1[N+](=O)[O-]`, the growth inhibition in assay [1] was -26.4%; in assay [2], -9.45%; in assay [3] it was -14.1%; in assay [4], -10%; in assay [5], -1.5%; in assay [6], -21%.

For `CCN(CCOC(=O)Nc1ccc(Cl)cc1)C(=O)Nc1ccc(Cl)cc1`, the growth inhibition in assay [1] is -1.75%; in assay [2], -36.8%; in assay [3] it was 16.4%; in assay [4], 2.8%; in assay [5], -8.55%; in assay [6], -18.2%.

In the case of `COc1ccc(/C=C2\N=C(c3ccc(Cl)cc3)OC2=O)cc1Br`, the growth inhibition is 10.2% in assay [1]; -2.15% in assay [2]; 21.5% in assay [3]; 5% in assay [4]; 12.8% in assay [5]; 17.3% in assay [6].

`O=C(C1=Cc2ccccc2OC1)N1CCN(c2ccccc2Cl)CC1`: the growth inhibition in assay [1] was 12.3%; in assay [2], 20.2%; in assay [3], 34.6%; in assay [4] it was 24.4%; in assay [5] it was 38%; in assay [6], 40.1%.

`COc1cc(/C=N/N2CC(=O)N(c3ccccc3)CC2=O)cc(OC)c1`: the growth inhibition is -469% in assay [1]; 18.1% in assay [2]; 23.7% in assay [3]; 7.1% in assay [4]; 10.8% in assay [5]; 13.1% in assay [6].

Consider `NC(=O)C1N=NSC1NC(=O)c1ccc([N+](=O)[O-])cc1` (centres undefined), for which the growth inhibition in assay [1] was 1.8%; in assay [2] it was -5.6%; in assay [3], -8.9%; in assay [4] it was 6.65%; in assay [5] it was -9.15%; in assay [6], 5.45%.
